Measured values taken from PubChem BioAssay AID504550 (Sanford-Burnham Center for Chemical Genomics, 2011).
The other results are listed elsewhere or left out. Calls of active or inactive are those of the source.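 Rule for the calls: active = mean activation at 20 µM of at least 40%; inactive = the rest.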

Target: Neurotensin receptor type 1 (Homo sapiens) (UniProt P30989)
Test: beta-arrestin-GFP spots via human NTR1 – imaging, U2OS cells, single concentration, confirmation (AID 504550);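 note: 0% = DMSO without peptide and 100% = 100 nM NTR1 peptide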
Details: NTR1-U2OS beta-arrestin-GFP translocation imaging; at 20 µM; active compounds read high

Sequence of Neurotensin receptor type 1 (Homo sapiens) (P30989 whole entry, looked up): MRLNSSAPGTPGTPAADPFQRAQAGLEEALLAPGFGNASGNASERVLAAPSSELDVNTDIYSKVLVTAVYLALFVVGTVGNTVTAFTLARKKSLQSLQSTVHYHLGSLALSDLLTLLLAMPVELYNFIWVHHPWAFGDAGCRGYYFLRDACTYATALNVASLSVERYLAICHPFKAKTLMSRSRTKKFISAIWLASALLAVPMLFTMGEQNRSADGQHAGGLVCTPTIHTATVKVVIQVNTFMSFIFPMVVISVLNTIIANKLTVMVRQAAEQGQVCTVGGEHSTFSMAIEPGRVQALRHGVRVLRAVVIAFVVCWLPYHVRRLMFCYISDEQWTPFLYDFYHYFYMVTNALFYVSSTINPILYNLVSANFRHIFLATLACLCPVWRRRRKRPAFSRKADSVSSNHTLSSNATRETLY

Row | SMILES | activation
1 | O=C1NC(=O)N(CCc2ccc(F)cc2)C(=O)/C1=C/C=C/c1ccccc1 | 43.1% (active)
2 | Cc1cccc(N2C(=O)NC(=O)/C(=C\c3cnn(-c4ccccc4)c3)C2=O)c1 | 47.1% (active)
